Hits are enriched below; roughly 3.6% of the tested compounds scored in any of these assays.
AmpC inh no detg – qHTS Inhibitors of AmpC Beta-Lactamase (assay without detergent). P00811. AmpC nitrocefin hydrolysis, absorbance 480 nm, 0.0001% Triton. Potency, µM (highest dose often 57.1 µM), inactives show at the highest dose activity change, negative = inhibition, usual class: inhibitors. 330,000 compounds, 0.52% hits. AID 485341, 2010;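 also: plate controls were no compound for no effect and no enzyme for full effect; nearly all actives have a fitted effect of over 20% in size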
Target sequence (P00811 whole entry, looked up): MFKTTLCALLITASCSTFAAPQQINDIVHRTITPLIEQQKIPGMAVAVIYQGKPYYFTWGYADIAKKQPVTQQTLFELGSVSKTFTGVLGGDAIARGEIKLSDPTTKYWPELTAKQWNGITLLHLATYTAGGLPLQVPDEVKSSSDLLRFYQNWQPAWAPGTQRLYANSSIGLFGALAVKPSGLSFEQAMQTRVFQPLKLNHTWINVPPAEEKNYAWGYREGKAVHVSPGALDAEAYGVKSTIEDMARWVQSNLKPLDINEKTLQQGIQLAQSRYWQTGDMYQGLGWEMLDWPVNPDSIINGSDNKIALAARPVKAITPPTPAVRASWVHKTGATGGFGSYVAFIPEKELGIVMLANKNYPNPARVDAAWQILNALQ
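AmpC (5.3 nM in the dispensed reagent) in 20 mM phosphate pH 7.0 with 0.01% (detergent screen) or 0.0001% Triton X-100 was preincubated with compounds for 15 min at room temperature. Nitrocefin was then added from an 800 uM solution, and hydrolysis was followed at 480 nm.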
FBPA Giardia inh – qHTS Assay for Inhibitors of Fructose-1,6-bisphosphate Aldolase from Giardia Lamblia | 290,000 compounds, 0.71% hits | purified Giardia FBPA | Potency, µM (highest dose often 59.6 µM), for the others: top-dose activity, negative = inhibition, hits mostly inhibitors | A8B2U2 | AID 2451, 2010; also: nearly all actives have a fitted effect of over 55% in size
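Giardia FBPA (40 nM reagent) was preincubated 10 min at RT with compound (up to 57.5 uM final), then substrate plus GAPDH/TPI/NAD/arsenate coupling system with diaphorase/resazurin was added; resorufin fluorescence (525/598 nm) was read after 20 min.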
Sm TGR inh – qHTS Assay for the Inhibitors of Schistosoma Mansoni Peroxiredoxins. purified TGR, DTNB reduction, TNB absorbance 405 nm. Potency, µM (titrated, usually from 114 µM), inactives show top-dose activity change, negative = inhibition, hits mostly inhibitors. 360,000 compounds, 3% hits. AID 485364, 2010; also: nearly all actives have a fitted effect of over 60% in size
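Kinetic colorimetric format: TGR-catalysed, NADPH-driven DTNB reduction monitored via TNB absorbance. Enzyme dispensed at 20 nM; compound exposure 15 min at room temperature before reaction start.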
AmpC detergent – qHTS Inhibitors of AmpC Beta-Lactamase (assay with detergent); P00811; AmpC hydrolysis of nitrocefin, absorbance 480 nm, 0.01% Triton; Potency, µM (top dose mostly 114 µM), without a hit: top-dose activity change, negative = inhibition, most hits filed as inhibitors; 370,000 compounds, 0.041% hits; AID 485294, 2010;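 also: 0% = no-compound wells and -100% = no-enzyme wells; nearly all actives have a fitted effect of over 25% in size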
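20 mM phosphate pH 7.0 + 0.01% (detergent screen) or 0.0001% Triton X-100; 5.3 nM AmpC reagent; cpd preinc 15 min RT; nitrocefin (800 uM stock) to start; A480 q20 s × 4 min; Activity was normalised to no-enzyme and no-compound control wells.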
* = called active by the depositor; ? = inconclusive; . = not tested or not shown; [ ] = another dose, or the depositor's remark. Calls follow the shape of the dose curve; as a rule, active = well fitted curve in the direction sought with a large enough effect; inconclusive = small, poorly fitted or top-dose-only effect, or another doubt; inactive = no such curve, though single readings can be large; an effect the other way counts as inactive or inconclusive. Unless noted, % is scaled to controls: 0 for no effect and ±100 for the full control effect; potency is read from the fitted curve at half-maximal effect.

SMILES	AmpC inh no detg	FBPA Giardia inh	Sm TGR inh	AmpC detergent
COc1cc(/C=C2/CCCC(C(=O)C(F)(F)F)=C2O)ccc1O	-25%	-2%	35µM*	4%
C=Cc1c(C)/c2[n-]/c1=C\c1[n-]c(c(CC)c1C)/C=c1\[n-]c3c(c1C)C(=O)C(C(=O)[O-])C=3c1[n-]c(c(C)c1CCC(=O)[O-])\C=2.[Cu].[Na+].[Na+] (stereo not given)	.	14µM*	.	.
CCn1c(C)nc([N+](=O)[O-])c1Sc1ccc(F)cc1	-21%	4%	40µM*	-7%
O=C(Nc1nnc2n1CCS2)c1ccc(Br)o1	-1%	18%	1%	-12%
COc1ccccc1NC(=O)CCC(=O)OCC(=O)c1ccc(C)c([N+](=O)[O-])c1	-10%	.	-13%	-1%
CCc1ccc(N2Cc3ccccc3C2)cc1	-19%	-19%	18µM*	7%
COc1cccc(C2C=C(c3cccs3)Nc3ncnn32)c1OC (stereo not given)	-18%	?	?	?
Cc1ccc(C)c(NC(=O)c2cc3ccccn3n2)c1	4.5µM*	-8%	-2%	?
N#Cc1c(SCC(=O)Nc2nccs2)sc2c(O)cc(=O)[nH]c12	-38%	?	50µM*	?
CC(C)(C)OC1NS(=O)(=O)OCC1NCOC(Cl)(Cl)Cl (stereo not given)	-25%	?	0.45µM*	-17%
CCOC(=O)CCCCC(=O)c1[nH]c(=O)[nH]c1CSc1nc(C)cc(=O)[nH]1	-8%	-25%	2.5µM*	?
CS/C(=C\[N+](=O)[O-])Nc1ccc(F)cc1	.	0%	0.25µM*	2%
Cc1ccccc1C(=O)Nc1cccc(-c2ccc(N3CCOCC3)nn2)c1	?	.	5%	?
O=S(=O)(Nc1cc(Sc2cccc3cccnc23)c(O)c2ccccc12)c1ccc(F)cc1	-46%	1.1µM*	3.5µM*	-6%
C#CCNC(=O)C1=C[C@@H](c2ccccc2)C[C@@H](OCc2ccc(CO)cc2)O1	2%	-18%	45µM*	-1%
CCCc1ccc(S(=O)(=O)N2CCN(Cc3ccco3)CC2)cc1	-8%	1%	-23%	-8%
Cc1ccc(N(CCC#N)C(=O)CCl)cc1C	-18%	-4%	18µM*	3%
CCCCOc1ccc(C(=O)NNC(=S)NC(=O)CC)cc1	-33%	?	9%	-14%
CCN(CC(=O)Nc1ccc(NC(C)=O)cc1)C(=O)c1cc(S(=O)(=O)N2CCCCCC2)ccc1OC	?	.	17%	-1%
COc1cc(/C=C2\CCCc3c2nc2ccccc2c3C(=O)O)cc([N+](=O)[O-])c1O	-20%	?	-23%	-2%
Cc1ccc2oc3c(c(=O)c2c1)C(c1ccc(F)cc1)N(CCCN1CCOCC1)C3=O (stereo not given)	51%	1%	32µM*	-9%
O=C(CN1CCN(C(=O)c2ccco2)CC1)Nc1cccc([N+](=O)[O-])c1	-12%	-2%	-3%[57.1 µM]	-8%
CC1(C)C[C@@H]2C[C@@](C)(CN2C(=O)c2ccccc2)C1	116%	5%	1%	-11%
CCOC(=O)c1c(-c2ccccc2)csc1NC(=O)c1nc(S(=O)(=O)CC)ncc1Cl	.	.	2µM*	13%
COC/C=C/C1=CC2=CC(=O)C(C)(OC(=O)c3cnc4ccccc4n3)C(=O)C2=CN1c1ccc(CO)cc1 (stereo not given)	6%	?	45µM*	?
SMILES	AmpC inh no detg	FBPA Giardia inh	Sm TGR inh	AmpC detergent
COc1cc2cc(C(c3nnnn3C3CCCC3)N3CCCCCC3)c(=O)[nH]c2cc1OC (stereo not given)	73%	-12%	35µM*	3%
Cn1c(O)c(/C=C2\C=c3ccccc3=NC2=O)c(=O)n(C)c1=O	-22%	-8%	35µM*	-8%
CC(=O)c1cc2c(cc1NC(=O)CCn1cnnn1)OCO2	-20%	2%	50µM*	-13%
OC1OC[C@@H](O)[C@@H](O)[C@@H]1O (stereo not given in full)	.	7%	.	.
COc1ccc(NC(=O)COC(=O)/C=C/c2cnc3ccccc3n2)cc1	-25%	1%	6%	-3%
O=C(CCC1CCCCC1)NCCN1C2=NC[C@H](Cc3ccc(O)cc3)N2C[C@H]1Cc1ccc(O)cc1	-15%	-9%	35µM*	-10%
COC(=O)CCC(C)N1CCC(Oc2ccc(C(=O)NCc3ccccn3)cc2)CC1 (stereo not given)	-42%	15%	19%	?
Cc1noc(C)c1CSCC(=O)N(C)CC(=O)Nc1ccccc1Br	0%	.	0%	-15%
O=C(O)c1cc2nccc(-c3ccco3)n2n1	-8%	-8%	?	-1%
CCOC(=O)c1cccc(NC(=O)Cn2ncc3c(=O)oc4ccccc4c32)c1	.	.	10%	4%
Cc1ccc(NCc2cc3cc4c(cc3n(CC(=O)Nc3ccc(C)cc3)c2=O)OCCO4)cc1	.	.	45µM*	10%

Assay outcomes from PubChem.
